We go through 13 molecules from PubChem BioAssay.

Calls of active or inactive are those of the source. Unless noted, no rule for the calls is given here.

The test system of experiment [1] is XIP peptide (Xip251-270) binding. The experiment is described as follows: XIP fragment 251-270 binding compounds – biochemical, small-molecule microarray, fluorescence 635/667 nm, 0.1 µg/mL protein, primary screen (AID 1182). The note with it: fluorescent protein binding, 635 nm, higher = more signal, called active from +8 up or from −8 down.
Experiment [2] deals with XIP peptide (Xip251-270). The experiment is described as follows: compounds binding XIP fragment 251-270 – biochemical, small-molecule microarray, fluorescence 635/667 nm, 0.5 µg/mL protein, primary screen (AID 1183). The note with it: fluorescence 635 nm, higher = more signal.
The nature of experiment [3]: blood-stage malaria parasite viability loss – strain 3D7, DAPI fluorescence, 100 nL, primary screen (AID 1184).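 Also: parasites grown inside human red blood cells in medium with human serum.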 The note with it: P. falciparum 3D7 growth, 3 d, higher = more signal.
In experiment [4] the target is Homeobox protein Hox-A13 (Mus musculus) (UniProt Q62424). The experiment is described as follows: disruptors of Hoxa13 oligonucleotide interaction – biochemical, fluorescence polarization, labeled oligonucleotide, primary screen (AID 1185). The note with it: Hoxa13:DNA binding, 15 min, higher = more signal, called active from +8 up or from −8 down. Background: Polarisation of emitted light reports the rotation of a fluorescent probe.

A short description of experiment [5]: blockers of DNA damage checkpoint Chk1 activation – imaging, HeLa, hydroxyurea, phospho-Chk1 antibody, percent positive cells, primary screen (AID 1186). The note with it: hydroxyurea-induced phospho-Chk1 immunofluorescence imaging, higher = more signal.
Experiment [6] in a line: blockers of DNA damage checkpoint Chk1 activation – imaging, HeLa, hydroxyurea, phospho-Chk1 nuclear intensity, primary screen (AID 1187). The note with it: hydroxyurea-induced phospho-Chk1 immunofluorescence imaging, higher = more signal.

Chain of Homeobox protein Hox-A13 (Mus musculus) (Q62424 whole entry, looked up): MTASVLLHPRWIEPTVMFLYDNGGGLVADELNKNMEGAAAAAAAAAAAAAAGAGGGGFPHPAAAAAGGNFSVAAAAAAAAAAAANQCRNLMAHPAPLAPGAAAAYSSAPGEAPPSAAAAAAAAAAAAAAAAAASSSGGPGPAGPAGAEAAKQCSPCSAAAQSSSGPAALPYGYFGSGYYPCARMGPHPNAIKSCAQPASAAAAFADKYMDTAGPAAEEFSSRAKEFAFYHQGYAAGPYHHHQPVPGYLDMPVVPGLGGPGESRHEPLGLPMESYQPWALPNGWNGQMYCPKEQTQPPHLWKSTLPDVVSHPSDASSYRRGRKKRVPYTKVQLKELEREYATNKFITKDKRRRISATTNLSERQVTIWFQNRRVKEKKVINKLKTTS

Take `CC(=O)NCCCC[C@@H]1NC(=O)[C@@H]2C[C@H](C(=O)NCCCCN(C)C)[C@H](c3ccc(O)cc3)N2C1=O`: the values for the composite z-score in experiment [1] and in experiment [2] were -0.308 (inactive) and -0.208, respectively. The z-score in experiment [3] was 0.101; in experiment [4], -0.795 (inactive); in experiment [5], -0.396 (inactive); in experiment [6], -0.291 (inactive).

With `COC(=O)c1ccc(C23CC2(C(NP(=O)(c2ccccc2)c2ccccc2)c2ccccc2)C3)cc1` (stereo not drawn), the figures for the composite z-score in experiment [1] and in experiment [2] were 0.946 (inactive) and 0.474, respectively. The z-score in experiment [3] was -1.35; in experiment [4], -3.76 (inactive); in experiment [5], -1.54 (inactive); in experiment [6], -1.34 (inactive).

`COc1ccc(C#Cc2ccc3c(c2)[C@]2(C(=O)N3)[C@H](C(=O)NC[C@H](O)c3ccccc3)[C@H]3C(=O)O[C@H](c4ccccc4)[C@H](c4ccccc4)N3[C@@H]2c2ccccc2OCCO)cc1`: the composite z-score was 0.0376 (inactive) in experiment [1] and 0.881 in experiment [2]. The z-score in experiment [3] was -1.01; in experiment [4], -2.33 (inactive); in experiment [5], -0.166 (inactive); in experiment [6], -0.118 (inactive).

With `COCCOC(=O)N1C(=O)[C@@]2(c3cc(C#CCC(C(=O)OC)C(=O)OC)ccc31)[C@H](C(=O)N1CCCCCCC1)[C@H]1C(=O)O[C@H](c3ccccc3)[C@H](c3ccccc3)N1[C@@H]2c1ccc(OCCO)cc1`, the composite z-score was 0.968 (inactive) in experiment [1] and 0.746 in experiment [2]. Besides, the z-score in experiment [3] is -1.79; in experiment [4], -15.8 (active); in experiment [5], -0.479 (inactive); in experiment [6], -0.719 (inactive).

Regarding `O=C1O[C@@H](c2ccccc2)[C@@H](c2ccccc2)N2[C@@H](c3ccc(OCCO)cc3)[C@]3(C(=O)Nc4ccc(C#CC5=CCCCC5)cc43)[C@@H](C(=O)O)[C@H]12`, the composite z-score in experiment [1] is 0.383 (inactive); in experiment [2], 0.504. In addition, the z-score in experiment [3] is 0.287; in experiment [4], -3.99 (inactive); in experiment [5], 0.419 (inactive); in experiment [6] it was 0.542 (inactive).

For `CC(C)N1C(=O)[C@@]2(c3ccc([N+](=O)[O-])cc3)CC(=O)N(CC34CC5CC(CC(C5)C3)C4)[C@@H]2c2ccc(CO)cc21`, the composite z-score in experiment [1] was -0.43 (inactive); in experiment [2], 0.52. Besides, the z-score was 0.115 in experiment [3], -0.734 (inactive) in experiment [4], 0.18 (inactive) in experiment [5] and -0.0138 (inactive) in experiment [6].

For the molecule `COCCOC(=O)N1C(=O)[C@@]2(c3cc(C#CCCO)ccc31)[C@H](c1ccccc1OCCO)N1[C@H](c3ccccc3)[C@H](c3ccccc3)OC(=O)[C@H]1[C@@H]2C(=O)N1CCN(c2ncccn2)CC1`, the composite z-score in experiment [1] was 0.377 (inactive); in experiment [2], 0.783. In addition, the z-score in experiment [3] is -1.89; in experiment [4] it was -1.16 (inactive); in experiment [5] it was -0.0825 (inactive); in experiment [6] it was -0.157 (inactive).

On to `CCCCCCCCCCC(O)C1C=CC2C(=O)N(Cc3ccccc3)C(=O)C2N1n1cnnc1` (stereo not drawn), for which the composite z-score in experiment [1] was 0.109 (inactive); in experiment [2] it was 0.609. The z-score in experiment [3] is -1.08; in experiment [4], -2.2 (inactive); in experiment [5], 0.577 (inactive); in experiment [6], -0.034 (inactive).

As to `O=C1O[C@H](c2ccccc2)[C@H](c2ccccc2)N2[C@H]1[C@@H](C(=O)NC[C@H](O)c1ccccc1)[C@]1(C(=O)Nc3ccc(C#CCCO)cc31)[C@H]2c1ccc(O)cc1`, the results for the composite z-score in experiment [1] and in experiment [2] were -0.105 (inactive) and 0.278, respectively. The z-score was -1.23 in experiment [3], -0.545 (inactive) in experiment [4], 0.289 (inactive) in experiment [5] and 0.0974 (inactive) in experiment [6].

Consider `O=C1C=CC(=O)[C@@H]2CC(COc3ccccc3)=C3[C@@H](CCc4ccccc4)OB(O)C[C@@H]3[C@H]12`, for which the values for the composite z-score in experiment [1] and in experiment [2] were -0.193 (inactive) and 0.433, respectively. The z-score in experiment [3] is -1.73; in experiment [4] it was -5.92 (inactive); in experiment [5], -0.042 (inactive); in experiment [6], 0.528 (inactive).

For `CC=CC(O)C1C=CC2C(=O)N(c3ccccc3)C(=O)C2N1Nc1ccc(C(C)C)cc1` (stereo not drawn), the composite z-score was 0.213 (inactive) in experiment [1] and 0.766 in experiment [2]. For the same molecule, the z-score in experiment [3] was -0.747; in experiment [4] it was -2.24 (inactive); in experiment [5] it was 0.55 (inactive); in experiment [6] it was 0.538 (inactive).

For the molecule `COCCCNC(=O)[C@@]1(C)c2ccccc2C(=O)N(Cc2cc(C(F)(F)F)cc(C(F)(F)F)c2)[C@H]1c1ccc(CO)cc1`, the composite z-score in experiment [1] is 0.707 (inactive); in experiment [2], 0.875. Further, the z-score is -0.577 in experiment [3], -3.6 (inactive) in experiment [4], -0.385 (inactive) in experiment [5] and 0.0021 (inactive) in experiment [6].

`CN1C(=O)C2C(C1=O)C1C=C(CCCO)C2C(c2cccs2)N1C` (stereo not drawn): the results for the composite z-score in experiment [1] and in experiment [2] were -0.119 (inactive) and -0.0427, respectively. The z-score in experiment [3] is 0.404; in experiment [4], -9.72 (active); in experiment [5] it was 0.207 (inactive); in experiment [6], -0.0851 (inactive).
